In PubChem BioAssay (NCI):
Compounds without any hit were thinned out: in the full panel of roughly 83,000, 20% have a hit.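 How to read the values: 0–100, growth inhibition (40 = 60% inhibited); 0, no net growth; -100 to 0, cell death (-40 = 40% of starting cells died; -100 = all dead).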 A number with no mark means an inactive call. Activity calls are given as the source filed them.

Tested on: CCRF-CEM leukemia
Test: NCI-60 one-dose screen, 48 h (100 = growth as untreated, 0 = no growth, -100 = all killed)
Conditions: 10 µM unless noted
Method: Growth inhibition of the CCRF-CEM human tumor cell line is measured as a screen for anti-cancer activity. Cells are grown in 96 well plates and exposed to the test compound for 48 hours. Compounds are tested at a single concentration, which is 10^-5 M for most compounds. The reported endpoint is percent growth (GI% or GIPRCNT), where numbers from 0 - 100% represent growth inhibition, and numbers from -100% - 0 represent cell death. For example, a value of 40 represents 60% growth inhibition. A value of 0 means no net growth occurred over the course of the experiment. A value of -40 indicates 40% of cells at the beginning of the experiment died by the end of the experiment. A value of -100 means all cells are dead at the end of the experiment.
NCI-60 Human Tumor Cell Lines Screen was performed using the standard one-dose NCI protocol, which is described in more detail at https://dtp.cancer.gov/discovery_development/nci-60/default.htm.
Compounds with GIPRCNT values below 10 were considered active. Activity score was based on GIPRCNT using the following formula: […]
Score is 0 for GIPRCNT values of 100 or above, 50 for GIPRCNT values of 0, and 100 for GIPRCNT values of -100.

**Q.** Which growth does the source give for `COc1ccc(-c2c(C(N)=O)c(N)n(Cc3nc4ccccc4[nH]3)c(=O)c2C#N)c(OC)c1` here?
**A.** Its growth is 107%.

**Q.** How did the growth turn out when `CCOC(=O)c1c(NC(=O)c2ccc(C(F)(F)F)cc2)sc2c3c(ccc12)OCN(C)C3` was run?
**A.** Its growth is 2.17% (active).

**Q.** With `CCc1cc2c(cc1Cl)nc1c(=O)[nH]c(=O)nc-1n2CCOCC(C)(C)C` as the compound, how does the growth read?
**A.** Its growth is 89.6%.

**Q.** How did the growth turn out when `CN1CCN(Cc2ccc(NC(=O)c3cncc(C#Cc4cnc5ccc(OCC(F)F)nn45)c3)cc2C(F)(F)F)CC1` was run?
**A.** The growth was 2.09% (active).

**Q.** Which growth does the source give for `O=C(COc1ccc(/C=C2\C(=O)Nc3cc(Cl)ccc32)cc1)Nc1ccc(Cl)cc1` here?
**A.** Its growth is 48.9%.

**Q.** For `CCOC(=O)c1ccccc1NC1=C(Cl)C(=O)c2nc(C)ccc2C1=O`, which growth is on record?
**A.** Its growth is 84.3%.

**Q.** With `Cn1ncc2c(C(=O)c3ccc(F)cc3)nc(C(C)(C)C)nc21` as the compound, how does the growth read?
**A.** Its growth is 103%.

**Q.** `O=S1SC(c2ccccc2)=NN1c1cc(F)cc(F)c1` (stereo not given) was tested. Which growth did it give?
**A.** The growth was 18.8%.

**Q.** With `CCOP(=O)(OCC)OC[C@]12CCC(C)(C)C[C@H]1C1=CC[C@@H]3[C@@]4(C)CC[C@H](OP(=O)(OCC)OCC)C(C)(C)[C@@H]4CC[C@@]3(C)[C@]1(C)CC2` as the compound, how does the growth read?
**A.** Its growth is 49.2%.

**Q.** Which growth does the source give for `Cc1ccc(S(=O)(=O)c2nc(-c3ccc(F)cc3)oc2S(C)(=O)=O)cc1` here?
**A.** The growth was -14.8% (active).

**Q.** For `CN1CCN(c2ccc(Nc3nc(NCCCNS(=O)(=O)c4ccc(C(F)(F)F)cc4)c4sccc4n3)cc2)CC1`, which growth is on record?
**A.** Its growth is 6.25% (active).

**Q.** For `COc1cc(-c2nc(-c3ccccc3)[nH]c2-c2ccnc(NCCCNS(=O)(=O)c3ccc(C)cc3)n2)ccc1F`, which growth is on record?
**A.** The growth was 56.9%.

**Q.** `O=C1[C@@H]2Cc3c([nH]c4ccccc34)[C@@H](c3ccc(Cl)cc3)N2C(=O)CN1C1CCN(Cc2ccccc2)CC1` was tested. Which growth did it give?
**A.** The growth was 20.1%.

**Q.** `CCOC(=O)c1c(NCC(=O)Nc2cccc([N+](=O)[O-])c2)sc(C(C)=O)c1C` was tested. Which growth did it give?
**A.** Its growth is 4.89% (active).

**Q.** Which growth does the source give for `Cc1nc(/N=C(N)/N=C(\N)c2cccc(Br)c2)sc1C` here?
**A.** The growth was 34%.

**Q.** `CC1=C(C)C(=O)C(Nc2ccc(C)cc2)=C(Br)C1=O` was tested. Which growth did it give?
**A.** Its growth is 17.9%.

**Q.** `O=C(CN1CCN(c2cc(=O)[nH]c3ccc(F)cc23)CC1)N(c1ccccc1)c1ccccc1` was tested. Which growth did it give?
**A.** The growth was 102%.

**Q.** `CN1CCN(Cc2ccc(/C=N/Nc3ccnc4cc(Cl)ccc34)cc2)CC1` was tested. Which growth did it give?
**A.** Its growth is 56.9%.

**Q.** With `Cc1ccc(C)c(NC2=C(Cl)C(=O)c3nc(C)ccc3C2=O)c1` as the compound, how does the growth read?
**A.** The growth was 0.186% (active).

**Q.** For `CC(=O)c1cc(C(=O)N2c3ccccc3Sc3ccccc32)n2c1ccc1ccccc12`, which growth is on record?
**A.** The growth was 35.9%.

**Q.** Which growth does the source give for `O=c1nc(Nc2ccc([N+](=O)[O-])cc2O)sc2ccccc12` here?
**A.** The growth was 16.6%.

**Q.** How did the growth turn out when `O=C(CCCCCC/C=C\c1csc(Br)n1)NO` was run?
**A.** Its growth is 52.7%.

**Q.** How did the growth turn out when `Cc1ccc2c(n1)C(=O)C(Cl)=C(Nc1cc(C(F)(F)F)cc(C(F)(F)F)c1)C2=O` was run?
**A.** Its growth is 4.75% (active).

**Q.** How did the growth turn out when `CC1=C(C)C(=O)C(Nc2cccc(C(=O)OC(C)(C)C)c2)=C(Cl)C1=O` was run?
**A.** The growth was 21.9%.

**Q.** With `C#CCOc1ccccc1C(OC(=O)c1ccccc1)C(=O)NC(C)(C)C(C)(C)C` (stereo not given) as the compound, how does the growth read?
**A.** Its growth is 79.5%.

**Q.** `c1ccc(-c2cn3c(-c4c[nH]c5ccccc45)csc3n2)cc1` was tested. Which growth did it give?
**A.** Its growth is 53%.

**Q.** How did the growth turn out when `CC(=O)Nc1ccccc1-c1nc2ccccc2s1` was run?
**A.** Its growth is 98.4%.

**Q.** For `CN1CCN(c2ccc(Nc3nc(NCCCNS(=O)(=O)c4cccc5ccccc45)c4sccc4n3)cc2)CC1`, which growth is on record?
**A.** Its growth is 7.22% (active).

**Q.** With `CC(O)c1cccc(/C(N)=N/C(N)=N/c2nc3ccccc3s2)c1` (stereo not given) as the compound, how does the growth read?
**A.** The growth was 84%.

**Q.** How did the growth turn out when `Cc1[nH]c(C(=O)Nc2ccc(S(=O)(=O)N3CCCCC3)cc2OCCOCCOCCOCCOCCOCCOCCOCCOCCOc2cc(S(=O)(=O)N3CCCCC3)ccc2NC(=O)c2[nH]c(C)c3c2CCCCC3=O)c2c1C(=O)CCCC2` was run?
**A.** The growth was 38.4%.

**Q.** With `C=C(C)[C@@H]1CC[C@]2(C(=O)NC3CCCCC3)CC[C@]3(C)[C@H](CC[C@@H]4[C@@]5(C)CC[C@H](N)C(C)(C)[C@@H]5CC[C@]43C)[C@@H]12` as the compound, how does the growth read?
**A.** Its growth is 79.4%.

**Q.** `CCc1cc2c(cc1Cl)nc1c(=O)[nH]c(=O)nc-1n2CCOCC(C)C` was tested. Which growth did it give?
**A.** Its growth is 77.6%.

**Q.** For `O=C1Nc2ccc(F)cc2/C1=C\C(=O)c1ccc(NS(=O)(=O)c2ccccc2)cc1`, which growth is on record?
**A.** Its growth is 8.68% (active).

**Q.** How did the growth turn out when `COc1cccc2c1C=CC1(O2)Oc2cccc(OC)c2C=C1C` (stereo not given) was run?
**A.** The growth was 10.1%.

**Q.** For `COc1ccc(/C=N/N=C(/c2ccccc2)c2ccc3nc(-c4ccc(Cl)cc4)[nH]c3c2)cc1`, which growth is on record?
**A.** The growth was 68.1%.

**Q.** How did the growth turn out when `COc1ccc(-c2cc(-c3ccc(N4CCOCC4)cc3)n3c(n2)nc2ccccc23)cc1OC` was run?
**A.** The growth was 63.7%.

**Q.** For `CCOC(=O)C(=O)Nc1ccc2c(ccn2C(=O)c2cccc(F)c2)c1`, which growth is on record?
**A.** Its growth is 2.8% (active).

**Q.** With `Cc1ccc(-c2cc3nc(C(Cl)Cl)nc(-c4ccc(S(=O)(=O)N(C)C)cc4)n3n2)cc1` as the compound, how does the growth read?
**A.** Its growth is 69.3%.

**Q.** `COc1cccc(N2CCN(C3=C(Cl)C(=O)c4ncccc4C3=O)CC2)c1` was tested. Which growth did it give?
**A.** The growth was 10% (active).

**Q.** Which growth does the source give for `N#Cc1c(-c2cccs2)c(C#N)c(=O)n(Cc2nc3ccccc3[nH]2)c1N` here?
**A.** Its growth is 101%.
